Screen size: about 290,000 compounds; about 2,100 (0.72%) were called active. Roughly 4% stayed inconclusive and do not appear here. Calls follow the shape of the dose curve; as a rule, active = well fitted inhibition curve with a large enough effect; inconclusive = small, poorly fitted or top-dose-only effect, or effect the other way; inactive = flat fitted curve, though single readings scatter. What follows is part of a selection rich in actives, with near analogues and random picks from the rest. Where a call stands in place of a potency, no number is given.
Biological target: Fructose-bisphosphate aldolase (Giardia intestinalis (strain ATCC 50803 / WB clone C6)) (UniProt A8B2U2)
Sequence (A8B2U2 whole entry, looked up): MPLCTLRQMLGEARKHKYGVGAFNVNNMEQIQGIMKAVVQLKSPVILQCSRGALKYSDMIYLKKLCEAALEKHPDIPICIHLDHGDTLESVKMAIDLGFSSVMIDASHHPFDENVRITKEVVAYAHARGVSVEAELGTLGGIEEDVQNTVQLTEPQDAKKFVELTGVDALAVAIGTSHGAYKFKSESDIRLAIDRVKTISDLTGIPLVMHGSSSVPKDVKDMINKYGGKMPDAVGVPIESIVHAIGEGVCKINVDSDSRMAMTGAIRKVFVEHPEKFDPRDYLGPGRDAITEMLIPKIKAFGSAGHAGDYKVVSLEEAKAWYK
Assay: qHTS Assay for Inhibitors of Fructose-1,6-bisphosphate Aldolase from Giardia Lamblia; also: nearly all actives have a fitted effect of over 55% in size
Conditions: purified Giardia FBPA; series mostly up to 59.6 µM
Excerpt: Assay Provider: Osnat Herzberg, University of Maryland
The objective of this project is to obtain compounds that inhibit Giardia lamblia growth. G. lamblia is a human pathogen which afflicts impoverished nations; it is the most common cause of outbreaks of diarrhea in the United States. During the course of our study of potential drug targets in Giardia, we have identified the Class II (Zn2+ functions in electrophilic catalysis) fructose-1,6-bisphosphate aldolase (FBPA) as an excellent candidate for drug targeting. FBPA is a key glycolytic pathway enzyme, essential for G. lamblia survival. The human FBPA belongs to the Class I aldolases, which have a different substrate binding site structure and a radically different catalytic mechanism (employing a lysine-Schiff base intermediate). Therefore, affinity-based or mechanism-based inhibitors of the Giardia FBPA are expected not to interfere with the catalytic function of the human FBPA.
A glyceraldehyde-3-phosphate dehydrogenase/triose phosphate isomerase/NAD/arsenate coupled assay was adapted to the 1536-well HTP format for use in the primary screen. This was done by coupling it to a diaphorase/resazurin/resorufin reaction that can be monitored by fluorescence (excitation, 544 nm; emission, 590 nm). Compounds identified in this screen will be further evaluated by coupling the glycerol-3-phosphate/triose phosphate isomerase/NADH assay to a phenazine methosulfate/tetranitroblue tetrazolium color reaction. False positives due to the dehydrogenases and diaphorase inhibition will be eliminated, and selectivity assay will triage inhibitors of mammalian triose phosphate isomerase and the Class I FBPA. G. lamblia FBPA inhibitors identified by the in vitro analyses will be examined for growth inhibition of Giardia trophozoites, and for cytotoxicity in human cells.
Step,Parameter,Value,Description
1,Enzyme reagent,2 uL,40 nM FBPA
2,Compound,23 nL,3.68 nM-57.5 uM final concentration
3,Time,10 min,RT Incubation
4,Substrate/detection Reagent,2 uL,Substrate + enzyme coupling system + AmpLite Red kit
5,Time,20 min,RT Incubation
6,Detector,525 nm/598 nm (Fluorescence),ViewLux Fluorescence Read (Read 1)
1,Medium-binding black solid-bottom Kalypsys plates. FRD or Kalypsys dispenser, 2 uL of FBPA enzyme. Bottle kept at 4C.
2,Compound Library (10 mM ,1:5 dilution). Pin-transferred for a [final] range of 3.68 nM-57.5 uM.
4,FRD or Kalypsys dispenser, 2 uL of reaction mixture. Bottle kept at 4C and covered in foil to protect from light.
6,ViewLux Protocol 1194; Excitation filter wheel A (525/20 Pol; BODIPY TMR FP), Emission filter wheel B (598/25 S; BODIPY TMR FP S).
Keywords: Fructose-bisphosphate aldolase, FBPA , Giardia lamblia , Giardia, HTS, Inhibitors
Potency is read from the fitted curve at half-maximal effect.

Q: Which Potency does the source give for `CCS(=O)(=O)c1cc([N+](=O)[O-])c(Sc2ccccc2N)s1` here?
A: The Potency was 15.8 µM (active).

Q: With `Oc1ccc2ccccc2c1N=Nc1nccs1` as the compound, how does the Potency read?
A: Its Potency is 12.6 µM (active).

Q: Which Potency does the source give for `COc1ccc(C2CC(c3ccc([N+](=O)[O-])cc3)=NN2C(C)=O)cc1` (stereo not drawn) here?
A: The Potency was “inactive”.

Q: Which Potency does the source give for `COc1cc2ccccc2cc1C(=O)Nc1nc(C)c(C(C)=O)s1` here?
A: The Potency was “inactive”.

Q: For `CCN(CC)c1ccc(/C=N/Nc2nc(C)cc(=O)[nH]2)cc1`, which Potency is on record?
A: The Potency was “inactive”.

Q: How did the Potency turn out when `O=c1[nH]c(=O)c2nc3ccccc3nc2[nH]1` was run?
A: The Potency was “inactive”.

Q: How did the Potency turn out when `CC(C)(C)c1ccc(CN2C(=O)c3ccccc3S2(=O)=O)cc1` was run?
A: Its Potency is “inactive”.

Q: With `O=S(=O)(c1ccc(Br)c2ccccc12)N1CCOCC1` as the compound, how does the Potency read?
A: Its Potency is “inactive”.

Q: With `CC1CCCN(S(=O)(=O)c2ccc(C(=O)Nc3nnc(-c4ccncc4)o3)cc2)C1` (stereo not drawn) as the compound, how does the Potency read?
A: The Potency was 7.06 µM (active).

Q: How did the Potency turn out when `O=[N+]([O-])c1ccc(Sc2n[nH]c(-c3ccco3)n2)nc1` was run?
A: The Potency was “inactive”.

Q: Which Potency does the source give for `O=C(Nc1nnc(-c2ccco2)o1)c1ccc(S(=O)(=O)N2CCOCC2)cc1` here?
A: Its Potency is 17.7 µM (active).

Q: Which Potency does the source give for `Cc1ccccc1-n1nc(C)c2cc(C(=O)NC3CC3)sc21` here?
A: The Potency was “inactive”.

Q: `CSc1ccccc1NC(=O)c1cc(Cl)sc1Cl` was tested. Which Potency did it give?
A: Its Potency is “inactive”.

Q: Which Potency does the source give for `COC(=O)c1c(NC(=O)COc2ccc(Cl)cc2Cl)sc2c1CC(C)(C)NC2(C)C` here?
A: The Potency was “inactive”.

Q: With `O=C(O)CCCn1cc(NC(=O)COc2cccc(Cl)c2)cn1` as the compound, how does the Potency read?
A: Its Potency is “inactive”.

Q: Which Potency does the source give for `COc1ccccc1N1CCN(Cc2ccc(OC)c3ccccc23)CC1` here?
A: Its Potency is “inactive”.

Q: For `CCOC(=O)c1cnc2[nH]c3ccccc3n2c1=O`, which Potency is on record?
A: The Potency was “inactive”.

Q: For `CCOc1ccccc1NC(=S)NC(=O)CCc1ccccc1`, which Potency is on record?
A: Its Potency is “inactive”.

Q: Which Potency does the source give for `COc1ccccc1C(C)NC(=O)Cc1ccsc1` (stereo not drawn) here?
A: The Potency was “inactive”.

Q: `COc1cc(Cl)ccc1OCc1cc(C(=O)N2CC[C@@H]3CCCC[C@H]3C2)no1` was tested. Which Potency did it give?
A: The Potency was “inactive”.

Q: How did the Potency turn out when `CCN(CC)c1ccc2oc(=O)c(C)nc2c1` was run?
A: The Potency was 2.51 µM (active).

Q: How did the Potency turn out when `CCCCC(CC)CNCc1cccn1CCN1CCOCC1` (stereo not drawn) was run?
A: Its Potency is “inactive”.

Q: How did the Potency turn out when `COc1ccccc1C(=O)CSc1cccc[n+]1[O-]` was run?
A: Its Potency is “inactive”.

Q: Which Potency does the source give for `Cn1c(=O)[nH]c(=O)c2c1[nH]c(=S)n2Cc1ccccc1` here?
A: The Potency was 8.91 µM (active).

Q: `CCS(=O)(=O)C1=NSC2=NC(=O)/C(=C\c3ccc(OS(=O)(=O)c4ccccc4)cc3)C(=N)N21` was tested. Which Potency did it give?
A: Its Potency is “inactive”.

Q: `O=C(Nc1ccc(N2CCOCC2)c(Cl)c1)c1ccc(S(=O)(=O)N2CCOCC2)cc1` was tested. Which Potency did it give?
A: Its Potency is “inactive”.

Q: For `Cc1cccc([C@@H]2[C@@H]3C(=O)N(Cc4ccccc4)C(=O)[C@@H]3[C@]3(C)C(=O)N(c4ccc(Br)cc4)C(=O)N23)c1`, which Potency is on record?
A: The Potency was “inactive”.

Q: `O=C(NC(=S)Nc1ncccn1)c1ccccc1Br` was tested. Which Potency did it give?
A: The Potency was 3.98 µM (active).

Q: How did the Potency turn out when `COCCN(CCOC)C(=S)Nc1ccccc1Cl` was run?
A: The Potency was “inactive”.

Q: With `O=C(CSc1cccc[n+]1[O-])c1ccc(-c2ccccc2)cc1` as the compound, how does the Potency read?
A: The Potency was 17.7 µM (active).

Q: For `O=C(Nc1ccc([N+](=O)[O-])cc1)OCCc1ccccn1`, which Potency is on record?
A: The Potency was “inactive”.

Q: For `Cc1ccnc(NS(=O)(=O)c2ccc(NC(=O)c3ccc(S(=O)(=O)N4CCOCC4)cc3)cc2)n1`, which Potency is on record?
A: Its Potency is “inactive”.

Q: Which Potency does the source give for `Cc1cccc2c(CCN)c[nH]c12` here?
A: Its Potency is “inactive”.

Q: `O=C(N/C(=C/c1ccc(Cl)cc1)C(=O)N1CCCCC1)c1ccco1` was tested. Which Potency did it give?
A: Its Potency is “inactive”.

Q: For `Cc1cccc(NC(=S)N2CCC(c3nc4ccccc4s3)CC2)c1`, which Potency is on record?
A: The Potency was “inactive”.

Q: With `CC(C)c1ccc(N(C(=O)c2ccco2)C(C(=O)NC2CCCC2)c2cccnc2)cc1` (stereo not drawn) as the compound, how does the Potency read?
A: The Potency was “inactive”.

Q: For `CCc1ccc(NC(=O)N2CCc3ccccc3C2)cc1`, which Potency is on record?
A: Its Potency is “inactive”.

Q: With `CCc1cccc(NC(=S)N(CCN(C)C)C2CCN(C(C)C)CC2)c1` as the compound, how does the Potency read?
A: Its Potency is “inactive”.

Q: For `C#CCN1C(=O)C(O)(CC(=O)c2cc(OC)ccc2OC)c2ccccc21` (stereo not drawn), which Potency is on record?
A: Its Potency is “inactive”.

Q: `O=c1c(O)c(Br)ccc2c(Br)c(O)c(O)c(O)c12` was tested. Which Potency did it give?
A: Its Potency is 11.2 µM (active).

Q: For `O=C(Cc1c[nH]c2ccccc12)OCCOC(=O)Cc1c[nH]c2ccccc12`, which Potency is on record?
A: The Potency was “inactive”.

Q: `Cc1cccc(C(=O)NCCCN2CCCC2=O)c1` was tested. Which Potency did it give?
A: Its Potency is “inactive”.

Q: How did the Potency turn out when `Cc1noc(C)c1-c1ccc2ncnc(NCc3ccc4[nH]ccc4c3)c2c1` was run?
A: The Potency was “inactive”.

Q: For `CC(=O)c1ccc(OCCN2CCOCC2)cc1`, which Potency is on record?
A: Its Potency is “inactive”.

Q: Which Potency does the source give for `Cc1csc(NC(=O)CN2CCCCCC2)n1` here?
A: The Potency was 22.3 µM (active).

Q: With `COc1ccc2c(c1)C(=C(C#N)C#N)C(=O)N2CCc1ccccc1` as the compound, how does the Potency read?
A: Its Potency is 2.51 µM (active).

Q: With `COc1ccc(Nc2ncnc3ccc(Br)cc23)c(OC)c1` as the compound, how does the Potency read?
A: Its Potency is “inactive”.

Q: With `O=C(CN1CCCCCC1)Nc1c(Cl)cc(Cl)cc1Cl` as the compound, how does the Potency read?
A: Its Potency is “inactive”.

Q: Which Potency does the source give for `CC(C)Nc1ccc(-n2nc3ccccc3[n+]2[O-])cc1` here?
A: Its Potency is “inactive”.

Q: With `CCN(CC)c1ccc(/C=N/Nc2nc(C)cc(C)n2)c(O)c1` as the compound, how does the Potency read?
A: Its Potency is “inactive”.

Q: With `Brc1ccccc1C1N=C(c2ccccc2)NO1` (stereo not drawn) as the compound, how does the Potency read?
A: Its Potency is “inactive”.

Q: For `CN(Cc1ccccc1)C(=O)CSc1nc2ccccc2[nH]1`, which Potency is on record?
A: The Potency was “inactive”.

Q: `Cc1ccc(C(=O)N2CC(=O)Nc3ccc(F)cc3C2c2ccc(F)cc2)cc1` (stereo not drawn) was tested. Which Potency did it give?
A: Its Potency is “inactive”.

Q: How did the Potency turn out when `CCOCCOC(=O)C(C)Oc1ccc(Oc2ncc(C(F)(F)F)cc2Cl)cc1` (stereo not drawn) was run?
A: The Potency was “inactive”.

Q: `COc1ccccc1N(CC(=O)N/N=C(\C)c1ccccc1O)S(=O)(=O)c1ccc(C)cc1` was tested. Which Potency did it give?
A: Its Potency is “inactive”.

Q: For `CCN(CC)c1ccc([N+](=O)[O-])c2cccnc12`, which Potency is on record?
A: The Potency was “inactive”.

Q: For `CCNC(=S)N(CCN(CC)CC)Cc1cc2cc3c(cc2[nH]c1=O)OCCO3`, which Potency is on record?
A: Its Potency is “inactive”.

Q: Which Potency does the source give for `CCOc1cc(-c2cc(-c3ccc(NC(C)=O)cc3)nc(N)c2C#N)ccc1O` here?
A: Its Potency is “inactive”.

Q: Which Potency does the source give for `COCCCNC(=S)N1CCN(c2nc(-c3cccc(OC)c3)cs2)CC1` here?
A: The Potency was “inactive”.

Q: How did the Potency turn out when `COc1ccc(C(=O)Nc2ccc(C3(C#N)CCCC3)cc2)cc1OC` was run?
A: The Potency was “inactive”.

Q: Which Potency does the source give for `CCCCC1(C(=O)OCC)NC(c2ccc(O)cc2)C2C(=O)N(c3ccccc3)C(=O)C21` (stereo not drawn) here?
A: Its Potency is “inactive”.

Q: `c1ccc(-c2ccc(OCCN3CCOCC3)cc2)cc1` was tested. Which Potency did it give?
A: Its Potency is “inactive”.

Q: `C=CCNC(=S)NNC(=O)c1cc(Cl)ccc1OC` was tested. Which Potency did it give?
A: The Potency was “inactive”.

Q: For `CCOc1ccccc1NC(=O)C1CCCN(S(=O)(=O)c2ccccc2)C1` (stereo not drawn), which Potency is on record?
A: Its Potency is “inactive”.

Q: `CN(C)c1ccc(NC(=O)CSc2n[nH]c(-c3ccco3)n2)cc1` was tested. Which Potency did it give?
A: The Potency was “inactive”.

Q: `CC(=O)N1CCC(C(=O)OCc2ccc(Cl)cc2)(c2ccccc2)CC1` was tested. Which Potency did it give?
A: Its Potency is “inactive”.

Q: For `Cc1ccc(NC(=S)NCCc2ccc(Cl)cc2)c(C)c1`, which Potency is on record?
A: The Potency was “inactive”.

Q: `Cc1nnc(N/N=C/c2ccccn2)[nH]c1=O` was tested. Which Potency did it give?
A: The Potency was 1.99 µM (active).

Q: For `CSCc1nnc(NC(=O)c2ccc(S(=O)(=O)N3CCCCC3C)cc2)o1` (stereo not drawn), which Potency is on record?
A: The Potency was “inactive”.

Q: Which Potency does the source give for `CCNc1c(NS(=O)(=O)c2ccc(C3CCCCC3)cc2)c(=O)oc2ccccc12` here?
A: Its Potency is “inactive”.

Q: With `O=S(=O)(Nc1ccccc1Cl)c1cccc2nsnc12` as the compound, how does the Potency read?
A: The Potency was “inactive”.

Q: `O=[N+]([O-])c1cccc2ncccc12` was tested. Which Potency did it give?
A: Its Potency is “inactive”.

Q: For `Cc1cc(N=Nc2ccc3ccccc3c2)ccc1O`, which Potency is on record?
A: The Potency was “inactive”.

— PubChem BioAssay AID2451 (National Center for Advancing Translational Sciences (NCATS), 2010)
